Assay results reported in PubChem BioAssay (NCATS).
Results filed as inconclusive are left out. Where a call stands in place of a potency, no number is given. The source made the active and inactive calls. Unless noted, calls come from the whole dose curve; as a rule, active = well fitted curve in the direction sought with a large enough effect; inconclusive = small, poorly fitted or top-dose-only effect, or another doubt; inactive = no such curve, though single readings can be large; an effect the other way counts as inactive or inconclusive.

Key:
[1] = molecular target: Cytochrome P450 3A4 (Homo sapiens) (UniProt P08684); assay: qHTS Assay for Inhibitors and Substrates of Cytochrome P450 3A4 (AID 884); note: nearly all actives have a fitted effect of over 50% in size; note: potency is the fitted concentration of half-maximal effect
Outline: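 20 nM human CYP3A4 with 25 uM Luciferin-PPXE (at KM) in 200 mM KPO4, preincubated 10 min with compound; NADPH regeneration started a 60 min RT reaction. Luciferin detected by luminescence, normalized to 57 uM ketoconazole as full inhibition.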

[2] = molecular target: Cytochrome P450 3A4 (Homo sapiens) (UniProt P08684); assay: qHTS Assay for Activators of Cytochrome P450 3A4 (AID 885); note: nearly all actives have a fitted effect of over 65% in size; note: potency is the fitted concentration of half-maximal effect
Outline: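 Steps: enzyme/substrate mix dispensed; compound added, 10 min RT; NADPH regeneration solution added, 60 min RT; luciferin detection buffer stops reaction; 20 min later luminescence measured.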

[3] = Confirmation and Secondary Assay for Modulators of Hemoglobin Beta Chain Splicing at IVS2 654 locus (AID 910);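 note: per-well total GFP intensity by laser scanning cytometry after 2-day treatment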
Outline: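 HeLa cells stably carrying EGFP interrupted by mutant beta-globin IVS2-654 intron (CMV-driven) were treated with compound for 2 days at 37C; corrected splicing was scored as total peak GFP intensity per well (488 nm excitation, 500-520 nm emission).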

[4] = Confirmation and Secondary Assay for Modulators of Hemoglobin Beta Chain Splicing at IVS2 705 locus (AID 930);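 note: HeLa cells stably expressing the EGFP-705 splicing reporter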
Outline: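 Restored EGFP fluorescence after 2-day compound exposure reports splicing correction in IVS2-705 EGFP reporter HeLa cells; positive control was 500 nM splice-blocking PNA oligo. Signal measured as well total peak GFP intensity (488 nm excitation).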

[5] = qHTS Assay for Lipid Storage Modulators (AID 1519; calls by dose curve); details: Drosophila S3 cells, BODIPY lipid droplet/cell ratio, laser cytometry, cells loaded with oleic acid; for activity change, negative = inhibition: at 57.5 µM (top of the series)
Outline: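 Cells seeded at 5,000 per well were treated with compounds over a concentration series and loaded with oleic acid (400 uM, as added). Lipid droplet fluorescence (488 nm excitation, 500-530 nm channel) was read by laser-scanning cytometry and normalized to 20 uM Triacsin C.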

[6] = molecular target: Ubiquitin carboxyl-terminal hydrolase 1 (Homo sapiens) (UniProt O94782); assay: Inhibitors of USP1/UAF1: Pilot qHTS (AID 504865); note: nearly all actives have a fitted effect of over 35% in size; note: potency is the fitted concentration of half-maximal effect;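 for activity change, negative = inhibition: rhodamine fluorescence freed from ubiquitin-rhodamine substrate followed over time; top concentration of the series differs between compounds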
Outline: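 1nM USP1/UAF1 + cpd, 15 min RT; start w/ Ub-Rho 150nM final; kinetic FL 480/540 nm, 6 reads q60 s. Buffer 50mM HEPES pH 7.8, 0.5mM EDTA, 1mM TCEP, 0.01% Tween-20, 0.1 mg/ml BSA.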

[7] = molecular target: Luciferin 4-monooxygenase (Photinus pyralis) (UniProt P08659); assay: Biochemical firefly luciferase enzyme assay for NPC (AID 624030);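 note: purified P. pyralis luciferase at 10 nM with luciferin and ATP substrate; nearly all actives have a fitted effect of over 70% in size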
Outline: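 Counter-screen for direct inhibition of the luciferase enzyme by approved-drug library compounds, run at 10 nM enzyme in 50 mM Tris acetate (final). Luminescence was read within 5 min of enzyme-buffer addition and normalized to PTC124 versus DMSO (0%).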

[8] = molecular target: DNA dC->dU-editing enzyme APOBEC-3G (Homo sapiens) (UniProt Q9HC16); assay: qHTS for inhibitors of Vif-A3G interactions: Validation (AID 588379)
Outline: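 HeLa cells stably expressing Vif and A3G-eYFP, 700 cells/well, incubated overnight at 37 deg C, then exposed to compound overnight at 37 deg C. Inhibition of Vif-mediated degradation read as increased yellow fluorescence (Ex 488/Em 500-530) by laser-scanning cytometry.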

[9] = measured here: cell count channel max response
[10] = measured here: lipid channel max response

Ubiquitin carboxyl-terminal hydrolase 1 (Homo sapiens), sequence (O94782 whole entry, looked up): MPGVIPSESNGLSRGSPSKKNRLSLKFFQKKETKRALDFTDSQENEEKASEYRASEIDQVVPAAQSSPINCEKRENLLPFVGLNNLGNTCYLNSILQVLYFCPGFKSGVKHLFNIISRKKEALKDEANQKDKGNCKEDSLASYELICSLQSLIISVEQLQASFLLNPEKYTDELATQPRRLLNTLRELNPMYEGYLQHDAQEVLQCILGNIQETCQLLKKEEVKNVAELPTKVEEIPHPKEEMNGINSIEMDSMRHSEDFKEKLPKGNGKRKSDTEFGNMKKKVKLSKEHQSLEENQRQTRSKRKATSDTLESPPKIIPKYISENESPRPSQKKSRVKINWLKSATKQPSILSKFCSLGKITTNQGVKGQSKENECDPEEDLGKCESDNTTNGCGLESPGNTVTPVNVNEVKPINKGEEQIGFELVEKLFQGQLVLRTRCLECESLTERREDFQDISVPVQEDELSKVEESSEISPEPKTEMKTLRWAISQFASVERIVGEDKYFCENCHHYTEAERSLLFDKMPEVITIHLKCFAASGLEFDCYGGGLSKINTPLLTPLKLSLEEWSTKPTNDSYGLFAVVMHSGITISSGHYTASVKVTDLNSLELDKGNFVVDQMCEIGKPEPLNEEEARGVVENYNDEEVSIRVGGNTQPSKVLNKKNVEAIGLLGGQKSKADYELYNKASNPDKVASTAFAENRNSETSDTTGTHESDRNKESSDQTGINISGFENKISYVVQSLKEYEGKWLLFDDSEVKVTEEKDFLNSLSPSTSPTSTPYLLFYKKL
Cytochrome P450 3A4 (Homo sapiens), sequence (P08684 whole entry, looked up): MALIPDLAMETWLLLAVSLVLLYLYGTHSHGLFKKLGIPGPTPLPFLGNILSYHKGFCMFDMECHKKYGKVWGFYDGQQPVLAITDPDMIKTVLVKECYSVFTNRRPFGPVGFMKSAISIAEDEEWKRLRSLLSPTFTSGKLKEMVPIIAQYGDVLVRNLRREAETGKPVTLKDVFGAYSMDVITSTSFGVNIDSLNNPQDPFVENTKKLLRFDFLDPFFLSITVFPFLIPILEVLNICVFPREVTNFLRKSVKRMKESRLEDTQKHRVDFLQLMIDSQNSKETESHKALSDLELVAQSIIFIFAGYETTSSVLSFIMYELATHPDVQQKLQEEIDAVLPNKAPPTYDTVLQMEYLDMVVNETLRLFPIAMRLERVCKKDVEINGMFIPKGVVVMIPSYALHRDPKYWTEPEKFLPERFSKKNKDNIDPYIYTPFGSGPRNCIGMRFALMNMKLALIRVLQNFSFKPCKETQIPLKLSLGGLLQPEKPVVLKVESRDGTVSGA
Luciferin 4-monooxygenase (Photinus pyralis), sequence (P08659 whole entry, looked up): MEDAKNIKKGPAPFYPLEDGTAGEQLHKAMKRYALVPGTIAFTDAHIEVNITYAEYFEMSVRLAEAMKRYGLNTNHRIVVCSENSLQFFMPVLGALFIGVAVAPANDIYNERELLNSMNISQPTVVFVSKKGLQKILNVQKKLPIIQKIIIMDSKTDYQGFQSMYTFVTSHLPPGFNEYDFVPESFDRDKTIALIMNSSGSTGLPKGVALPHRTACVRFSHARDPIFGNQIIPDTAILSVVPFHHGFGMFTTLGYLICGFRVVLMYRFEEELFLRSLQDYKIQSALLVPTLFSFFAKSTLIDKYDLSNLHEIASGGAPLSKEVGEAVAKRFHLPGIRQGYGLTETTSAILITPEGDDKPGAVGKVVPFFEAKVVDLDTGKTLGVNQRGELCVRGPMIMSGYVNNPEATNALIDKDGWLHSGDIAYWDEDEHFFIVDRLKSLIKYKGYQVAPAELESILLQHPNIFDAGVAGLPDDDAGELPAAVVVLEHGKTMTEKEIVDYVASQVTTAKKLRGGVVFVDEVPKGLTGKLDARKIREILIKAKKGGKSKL
DNA dC->dU-editing enzyme APOBEC-3G (Homo sapiens), sequence (Q9HC16 whole entry, looked up): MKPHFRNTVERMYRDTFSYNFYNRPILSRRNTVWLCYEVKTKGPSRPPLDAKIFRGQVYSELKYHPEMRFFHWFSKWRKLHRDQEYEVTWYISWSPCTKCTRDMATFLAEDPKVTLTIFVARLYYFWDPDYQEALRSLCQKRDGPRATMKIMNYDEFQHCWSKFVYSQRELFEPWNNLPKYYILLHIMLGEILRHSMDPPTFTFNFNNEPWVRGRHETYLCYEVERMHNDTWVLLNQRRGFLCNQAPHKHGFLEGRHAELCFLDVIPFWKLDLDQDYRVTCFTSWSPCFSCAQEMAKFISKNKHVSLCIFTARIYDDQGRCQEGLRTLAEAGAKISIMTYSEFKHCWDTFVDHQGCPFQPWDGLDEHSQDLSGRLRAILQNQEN

| SMILES | Potency [1] | Potency [2] | Potency [3] | Potency [4] | activity change, negative = inhibition [5] | max response [5, 9] [%] | max response [5, 10] [%] | Potency [6] | Potency [7] | outcome [8] |
| --- | --- | --- | --- | --- | --- | --- | --- | --- | --- | --- |
| CC(=O)OC1CC2C(C)(C)C(O)CC(O)[C@@]2(C)C2CC[C@@]3(C)C(=CC(=O)OC3c3ccoc3)[C@]12C (stereo not given in full) | 3.98 µM (active) | inactive | inactive | inactive | 0.404% (inactive) | -0.781 | 3.91 | inactive |  |  |
| CC(=O)OC1C[C@@]2(C)C(c3ccoc3)OC(=O)C3O[C@@]32[C@]2(C)C(OC(C)=O)CC3C(C)(C)C(OC(C)=O)CC(OC(C)=O)[C@@]3(C)C12 (stereo not given in full) | 5.01 µM (active) | inactive | inactive | inactive | -11.3% (inactive) | -1.68 | -11 | inactive |  |  |
| NCC1O[C@@H](O[C@@H]2C(O)[C@H](O[C@H]3OC(CO)C(O)C(N)C3O)[C@@H](N)C[C@H]2N)C(N)C(O)C1O (stereo not given in full) | inactive |  | inactive | inactive | 5.31% (inactive) | 20.8 | 32.5 | inactive | inactive |  |
| C=CC1=C(C(=O)O)N2C(=O)C(NC(=O)/C(=N\O)c3csc(N)n3)C2SC1 (stereo not given) | inactive |  | inactive | inactive | 3.88% (inactive) | 11.5 | 17.7 | inactive | inactive |  |
| CC(=O)OC1CC(O)C(C)(C)C2CC(OC(C)=O)[C@]3(C)C(CC[C@@]4(C)C(c5ccoc5)OC(=O)C5OC534)[C@]12C (stereo not given in full) | 2.51 µM (active) | inactive | inactive | inactive | 4.32% (inactive) | 12.6 | 20.3 | inactive |  |  |
| CNc1ccccc1C(=O)N1CCc2c([nH]c3ccccc23)C1=O | 1 µM (active) | inactive | inactive | inactive | 8.02% (inactive) | 12.5 | 25.5 | inactive |  |  |
| NCC1O[C@@H](OC2C(N)C[C@H](N)[C@@H](O[C@H]3OC(CO)C(O)C(N)C3O)C2O)C(N)C(O)C1O (stereo not given in full) | inactive |  | inactive | inactive | 2.92% (inactive) | 11.9 | 7.99 | inactive | inactive |  |
| O=C(O)C(O)C(O)C(O)C(O)C(=O)O (stereo not given) | inactive |  | inactive | inactive | 5% (inactive) | 3.45 | 13 | inactive | inactive |  |
| C=C1C2CC[C@@]3(C)C(c4ccoc4)OC(=O)C[C@@]13OC1CC(=O)C(C)(C)C(CC(=O)OC)[C@]12C (stereo not given in full) | 5.01 µM (active) | inactive | inactive | inactive | 0.233% (inactive) | -7.73 | -5.31 | inactive |  |  |
| Nc1ccn([C@H]2C[C@H](O)[C@@H](CO)O2)c(=O)n1 | inactive |  |  |  | 0.617% (inactive) | 3.42 | 2.44 | inactive |  | inactive |
| COc1ccc2c(c1OC)C(=O)O[C@H]2C1c2c(cc3c(c2OC)OCO3)CCN1C (stereo not given in full) |  |  | inactive | inactive | 8.59% (inactive) | 20.9 | 32.4 | inactive |  | inactive |
| CC1=CC(=O)[C@@H]2C[C@H]1C2(C)C | inactive |  |  |  | 4.82% (inactive) | -1.97 | -0.655 | inactive |  | inactive |
| O=C1c2ccccc2C(=O)c2c(O)c(O)cc(O)c21 |  | inactive | inactive | inactive | 12.2% (inactive) | -4.21 | 7.97 | 25.1 µM (active) |  | inactive |
| C/C=C(\C)C(=O)OC1[C@@H]2C=C3C4CC(=O)OC(c5ccoc5)[C@]4(C)CCC3[C@@](C)(C2=O)C(C(O)C(=O)OC)C1(C)C (stereo not given in full) | 12.6 µM (active) | inactive | inactive | inactive | -1.19% (inactive) | 8.66 | 12.5 | inactive |  |  |
| C[C@H]1C[C@]2(O[C@@H]2C)C(=O)O[C@@H]2CCN(C)C/C=C(/COC(=O)[C@]1(C)O)C2=O |  | inactive |  |  | -0.98% (inactive) | -19.3 | -21.3 | inactive |  | inactive |
| CC1(C)SC2C(NC(=O)C(N)c3ccccc3)C(=O)N2C1C(=O)O (stereo not given) |  |  | inactive | inactive | 7.23% (inactive) | 15.7 | 29.5 | inactive | inactive |  |
| CC[C@H](C)[C@H](NC(=O)OCC1c2ccccc2-c2ccccc21)C(=O)O | 31.6 µM (active) | inactive |  |  | -4.14% (inactive) | 1.47 | -2.84 | inactive |  | inactive |
| CC(=O)OC1C=C[C@]2(C)C(CC(OC(C)=O)[C@@]3(C)C4=CC(=O)OC(c5ccoc5)[C@]4(C)CCC23)C1(C)C (stereo not given in full) | inactive | 12.6 µM (active) | inactive | inactive | -0.882% (inactive) | -3.66 | 1.1 | inactive |  |  |
| O=c1cc(-c2ccccc2)oc2cccc(O)c12 |  | inactive | inactive | inactive | 19.1% (inactive) | 2.34 | 21.9 | inactive |  | inactive |
| Cc1cc(O)cc(O)c1C(=O)O | 25.1 µM (active) | inactive | inactive | inactive | 4.63% (inactive) | 10.6 | 18.2 | inactive |  |  |
| COC(=O)CC1C(C)(C)C(O)C2CC3=C4C=C(OC)OC(c5ccoc5)[C@]4(C)CCC3[C@@]1(C)C2=O (stereo not given in full) | 10 µM (active) | inactive | inactive | inactive | -1.2% (inactive) | 2.63 | 3.16 | inactive |  |  |
| Nc1ncnc2c1ncn2C1CC(O)C(CO)O1 (stereo not given) | inactive |  | inactive | inactive | -2.62% (inactive) | -5.57 | -5.3 | inactive |  | inactive |
| COc1ccc2c(c1)[C@]1(C)CCC(=O)C[C@H]1CC2 | 3.16 µM (active) | inactive | inactive | inactive | 8.23% (inactive) | -1.73 | 6.33 | inactive |  |  |
